Data reported in ChEMBL document CHEMBL1961873, “Compounds: GSK PKIS; Assays: Nanosyn kinase panel” (2012).

Key:
[1] = biological target: Ribosomal protein S6 kinase alpha-6 (Homo sapiens) (UniProt Q9UK32); settings: at 1 µM;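 further: each value is a mean inhibition of RSK4 from a GSK PKIS panel screen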
[2] = biological target: T1, Serine/threonine-protein kinase Sgk1 (Homo sapiens) (UniProt O00141); settings: at 0.1 µM
T1 sequence (whole entry): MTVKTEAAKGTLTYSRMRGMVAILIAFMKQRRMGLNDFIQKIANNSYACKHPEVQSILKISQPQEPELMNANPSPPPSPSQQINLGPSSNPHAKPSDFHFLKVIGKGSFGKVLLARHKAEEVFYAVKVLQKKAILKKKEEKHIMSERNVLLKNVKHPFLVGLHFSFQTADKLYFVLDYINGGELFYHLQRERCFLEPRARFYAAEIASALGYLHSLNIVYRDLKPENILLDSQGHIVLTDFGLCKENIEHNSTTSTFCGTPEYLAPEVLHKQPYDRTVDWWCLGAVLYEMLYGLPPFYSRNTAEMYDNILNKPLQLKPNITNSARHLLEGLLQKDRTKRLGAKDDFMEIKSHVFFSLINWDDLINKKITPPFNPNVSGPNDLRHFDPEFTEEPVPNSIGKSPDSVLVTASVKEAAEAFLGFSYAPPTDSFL

[3] = biological target: T1, Serine/threonine-protein kinase Sgk1 (Homo sapiens); settings: at 1 µM
[4] = biological target: T2, Serine/threonine-protein kinase Sgk2 (Homo sapiens) (UniProt Q9HBY8); settings: at 0.1 µM
T2 sequence (whole entry): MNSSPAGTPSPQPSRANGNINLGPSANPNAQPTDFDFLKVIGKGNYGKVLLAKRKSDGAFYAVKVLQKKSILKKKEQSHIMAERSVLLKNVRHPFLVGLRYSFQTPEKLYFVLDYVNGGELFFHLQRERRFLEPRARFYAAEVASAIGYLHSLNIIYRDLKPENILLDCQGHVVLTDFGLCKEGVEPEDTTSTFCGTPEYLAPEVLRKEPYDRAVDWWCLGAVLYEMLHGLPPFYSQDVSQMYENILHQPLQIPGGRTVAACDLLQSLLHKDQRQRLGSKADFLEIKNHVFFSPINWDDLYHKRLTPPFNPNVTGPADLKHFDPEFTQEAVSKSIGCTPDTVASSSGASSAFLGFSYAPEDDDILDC

[5] = biological target: T2, Serine/threonine-protein kinase Sgk2 (Homo sapiens); settings: at 1 µM
[6] = biological target: T3, Serine/threonine-protein kinase Sgk3 (Homo sapiens) (UniProt Q96BR1); settings: at 0.1 µM
T3 sequence (whole entry): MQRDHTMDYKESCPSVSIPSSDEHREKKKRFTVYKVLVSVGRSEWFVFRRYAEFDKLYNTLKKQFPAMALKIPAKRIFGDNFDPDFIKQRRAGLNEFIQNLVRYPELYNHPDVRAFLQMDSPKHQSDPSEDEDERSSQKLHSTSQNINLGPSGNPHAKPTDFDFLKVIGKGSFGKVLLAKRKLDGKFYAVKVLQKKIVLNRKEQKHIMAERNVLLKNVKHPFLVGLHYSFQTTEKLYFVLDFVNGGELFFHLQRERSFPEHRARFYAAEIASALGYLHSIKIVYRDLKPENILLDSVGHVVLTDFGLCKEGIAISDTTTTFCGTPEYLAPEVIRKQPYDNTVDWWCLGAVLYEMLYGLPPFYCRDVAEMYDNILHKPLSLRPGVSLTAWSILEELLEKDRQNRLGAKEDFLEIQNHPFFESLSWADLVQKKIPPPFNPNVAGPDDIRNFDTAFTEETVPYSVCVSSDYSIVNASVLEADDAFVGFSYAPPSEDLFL

[7] = biological target: T3, Serine/threonine-protein kinase Sgk3 (Homo sapiens); settings: at 1 µM
[8] = biological target: 5'-AMP-activated protein kinase catalytic subunit alpha-1 (Homo sapiens) (UniProt Q13131); settings: at 0.1 µM
Sequence of 5'-AMP-activated protein kinase catalytic subunit alpha-1 (Homo sapiens) (Q13131 whole entry, looked up): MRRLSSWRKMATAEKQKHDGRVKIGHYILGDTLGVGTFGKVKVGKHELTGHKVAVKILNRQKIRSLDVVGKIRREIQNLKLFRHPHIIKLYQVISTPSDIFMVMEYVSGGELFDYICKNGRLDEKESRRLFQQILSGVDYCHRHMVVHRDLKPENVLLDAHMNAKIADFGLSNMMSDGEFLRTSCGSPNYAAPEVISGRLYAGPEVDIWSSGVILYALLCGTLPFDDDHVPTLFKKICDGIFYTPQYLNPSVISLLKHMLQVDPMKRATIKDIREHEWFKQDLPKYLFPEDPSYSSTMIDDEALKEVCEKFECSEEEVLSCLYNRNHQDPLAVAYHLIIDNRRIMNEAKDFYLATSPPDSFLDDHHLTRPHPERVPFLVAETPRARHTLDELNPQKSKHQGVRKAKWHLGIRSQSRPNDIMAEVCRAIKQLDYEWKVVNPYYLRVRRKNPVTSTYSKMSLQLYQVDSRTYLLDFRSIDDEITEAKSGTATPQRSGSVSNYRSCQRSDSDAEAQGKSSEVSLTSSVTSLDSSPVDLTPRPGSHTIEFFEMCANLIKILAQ

[9] = biological target: 5'-AMP-activated protein kinase catalytic subunit alpha-1 (Homo sapiens) (UniProt Q13131); settings: at 1 µM
[10] = biological target: 5'-AMP-activated protein kinase catalytic subunit alpha-2 (Homo sapiens) (UniProt P54646); settings: at 0.1 µM
Sequence of 5'-AMP-activated protein kinase catalytic subunit alpha-2 (Homo sapiens) (P54646 whole entry, looked up): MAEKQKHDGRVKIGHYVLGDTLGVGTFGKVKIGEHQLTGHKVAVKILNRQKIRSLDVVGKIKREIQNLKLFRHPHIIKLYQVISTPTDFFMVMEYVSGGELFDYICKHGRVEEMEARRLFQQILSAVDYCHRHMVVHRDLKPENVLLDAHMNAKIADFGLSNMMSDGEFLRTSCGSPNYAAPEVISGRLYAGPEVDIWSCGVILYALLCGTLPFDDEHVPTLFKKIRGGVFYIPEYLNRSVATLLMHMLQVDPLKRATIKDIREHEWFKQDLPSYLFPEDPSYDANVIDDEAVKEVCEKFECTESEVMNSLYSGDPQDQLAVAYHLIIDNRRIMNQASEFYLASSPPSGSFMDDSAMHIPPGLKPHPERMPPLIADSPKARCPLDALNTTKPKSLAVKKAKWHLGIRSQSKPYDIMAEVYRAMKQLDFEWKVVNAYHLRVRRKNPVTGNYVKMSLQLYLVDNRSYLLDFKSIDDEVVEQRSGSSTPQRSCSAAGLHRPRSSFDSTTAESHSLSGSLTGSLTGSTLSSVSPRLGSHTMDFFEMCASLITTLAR

[11] = biological target: 5'-AMP-activated protein kinase catalytic subunit alpha-2 (Homo sapiens) (UniProt P54646); settings: at 1 µM
[12] = biological target: T4, NUAK family SNF1-like kinase 1 (Homo sapiens) (UniProt O60285); settings: at 0.1 µM
T4 sequence (whole entry): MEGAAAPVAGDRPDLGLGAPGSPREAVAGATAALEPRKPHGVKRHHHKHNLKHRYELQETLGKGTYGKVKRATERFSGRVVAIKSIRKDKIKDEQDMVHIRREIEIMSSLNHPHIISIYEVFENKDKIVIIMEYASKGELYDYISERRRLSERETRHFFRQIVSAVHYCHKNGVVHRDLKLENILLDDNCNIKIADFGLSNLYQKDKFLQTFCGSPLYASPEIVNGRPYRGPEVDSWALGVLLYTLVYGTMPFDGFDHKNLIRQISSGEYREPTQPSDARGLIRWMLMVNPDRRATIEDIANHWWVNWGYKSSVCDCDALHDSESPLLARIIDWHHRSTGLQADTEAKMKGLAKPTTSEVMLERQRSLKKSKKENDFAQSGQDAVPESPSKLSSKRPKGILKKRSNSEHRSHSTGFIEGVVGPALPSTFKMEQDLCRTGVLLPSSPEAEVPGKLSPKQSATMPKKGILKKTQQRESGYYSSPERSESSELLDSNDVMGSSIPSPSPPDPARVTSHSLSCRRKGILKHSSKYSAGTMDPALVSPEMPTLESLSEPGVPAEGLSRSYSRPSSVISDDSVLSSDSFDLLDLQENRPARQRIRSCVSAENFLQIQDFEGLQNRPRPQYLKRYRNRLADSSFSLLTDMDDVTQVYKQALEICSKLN

[13] = biological target: T4, NUAK family SNF1-like kinase 1 (Homo sapiens); settings: at 1 µM
[14] = biological target: T5, Serine/threonine-protein kinase BRSK1 (Homo sapiens) (UniProt Q8TDC3); settings: at 0.1 µM
T5 sequence (whole entry): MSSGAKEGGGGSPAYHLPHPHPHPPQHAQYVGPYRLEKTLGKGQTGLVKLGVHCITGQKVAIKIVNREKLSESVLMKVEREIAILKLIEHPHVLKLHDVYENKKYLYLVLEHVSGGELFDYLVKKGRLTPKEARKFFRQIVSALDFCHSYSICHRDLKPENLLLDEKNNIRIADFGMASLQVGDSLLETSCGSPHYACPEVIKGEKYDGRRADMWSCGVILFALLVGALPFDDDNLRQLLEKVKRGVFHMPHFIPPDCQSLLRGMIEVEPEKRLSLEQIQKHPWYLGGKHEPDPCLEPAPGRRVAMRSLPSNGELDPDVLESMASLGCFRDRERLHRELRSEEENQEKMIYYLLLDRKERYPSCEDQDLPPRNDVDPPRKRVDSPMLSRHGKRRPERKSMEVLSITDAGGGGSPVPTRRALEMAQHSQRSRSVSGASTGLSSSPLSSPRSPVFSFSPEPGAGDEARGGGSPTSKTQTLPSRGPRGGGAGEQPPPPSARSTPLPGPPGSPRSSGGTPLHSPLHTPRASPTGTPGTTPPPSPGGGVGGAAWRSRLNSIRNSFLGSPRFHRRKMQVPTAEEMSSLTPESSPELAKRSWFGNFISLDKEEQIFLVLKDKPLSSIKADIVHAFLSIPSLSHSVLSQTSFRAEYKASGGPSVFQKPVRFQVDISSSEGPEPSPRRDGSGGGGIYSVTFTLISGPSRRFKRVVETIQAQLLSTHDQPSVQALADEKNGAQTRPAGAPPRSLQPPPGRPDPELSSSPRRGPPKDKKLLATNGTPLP

[15] = biological target: T5, Serine/threonine-protein kinase BRSK1 (Homo sapiens); settings: at 1 µM
[16] = biological target: T6, Serine/threonine-protein kinase BRSK2 (Homo sapiens) (UniProt Q8IWQ3); settings: at 0.1 µM
T6 sequence (whole entry): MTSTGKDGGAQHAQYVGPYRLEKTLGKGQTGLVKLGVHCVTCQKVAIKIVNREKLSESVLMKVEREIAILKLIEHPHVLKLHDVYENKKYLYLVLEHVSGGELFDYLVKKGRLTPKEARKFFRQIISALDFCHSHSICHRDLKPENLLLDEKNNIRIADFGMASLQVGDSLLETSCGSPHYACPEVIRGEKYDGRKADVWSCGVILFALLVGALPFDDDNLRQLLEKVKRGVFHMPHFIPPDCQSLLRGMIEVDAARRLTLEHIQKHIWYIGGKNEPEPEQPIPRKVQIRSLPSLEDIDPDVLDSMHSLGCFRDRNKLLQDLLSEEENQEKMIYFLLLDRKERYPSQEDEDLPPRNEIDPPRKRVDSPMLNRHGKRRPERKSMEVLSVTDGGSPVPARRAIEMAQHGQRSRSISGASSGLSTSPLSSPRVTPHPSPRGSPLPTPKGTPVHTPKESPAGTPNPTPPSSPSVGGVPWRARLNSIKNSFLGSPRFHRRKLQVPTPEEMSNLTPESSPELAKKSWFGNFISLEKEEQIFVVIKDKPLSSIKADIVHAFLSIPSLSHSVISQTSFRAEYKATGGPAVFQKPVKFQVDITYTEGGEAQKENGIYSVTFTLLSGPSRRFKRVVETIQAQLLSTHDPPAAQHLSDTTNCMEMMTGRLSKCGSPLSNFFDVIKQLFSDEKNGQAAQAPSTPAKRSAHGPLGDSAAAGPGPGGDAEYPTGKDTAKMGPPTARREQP

[17] = biological target: T6, Serine/threonine-protein kinase BRSK2 (Homo sapiens); settings: at 1 µM
[18] = biological target: Calcium/calmodulin-dependent protein kinase type 1D (Homo sapiens) (UniProt Q8IU85); settings: at 0.1 µM
Sequence of Calcium/calmodulin-dependent protein kinase type 1D (Homo sapiens) (Q8IU85 whole entry, looked up): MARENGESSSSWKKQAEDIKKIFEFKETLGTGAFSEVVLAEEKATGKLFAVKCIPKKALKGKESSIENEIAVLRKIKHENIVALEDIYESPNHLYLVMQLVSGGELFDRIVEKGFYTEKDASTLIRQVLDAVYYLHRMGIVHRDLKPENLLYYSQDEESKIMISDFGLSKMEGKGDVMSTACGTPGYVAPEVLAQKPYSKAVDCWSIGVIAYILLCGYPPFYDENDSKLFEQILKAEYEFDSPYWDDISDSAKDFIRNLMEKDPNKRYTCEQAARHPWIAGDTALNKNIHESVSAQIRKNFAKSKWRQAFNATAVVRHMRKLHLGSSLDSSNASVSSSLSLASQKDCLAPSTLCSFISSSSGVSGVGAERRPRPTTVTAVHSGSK

[19] = biological target: Calcium/calmodulin-dependent protein kinase type 1D (Homo sapiens) (UniProt Q8IU85); settings: at 1 µM
[20] = biological target: Calcium/calmodulin-dependent protein kinase type II subunit alpha (Homo sapiens) (UniProt Q9UQM7); settings: at 0.1 µM;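 further: reported values are averages (mean inhibition of CAMK2A)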
Sequence of Calcium/calmodulin-dependent protein kinase type II subunit alpha (Homo sapiens) (Q9UQM7 whole entry): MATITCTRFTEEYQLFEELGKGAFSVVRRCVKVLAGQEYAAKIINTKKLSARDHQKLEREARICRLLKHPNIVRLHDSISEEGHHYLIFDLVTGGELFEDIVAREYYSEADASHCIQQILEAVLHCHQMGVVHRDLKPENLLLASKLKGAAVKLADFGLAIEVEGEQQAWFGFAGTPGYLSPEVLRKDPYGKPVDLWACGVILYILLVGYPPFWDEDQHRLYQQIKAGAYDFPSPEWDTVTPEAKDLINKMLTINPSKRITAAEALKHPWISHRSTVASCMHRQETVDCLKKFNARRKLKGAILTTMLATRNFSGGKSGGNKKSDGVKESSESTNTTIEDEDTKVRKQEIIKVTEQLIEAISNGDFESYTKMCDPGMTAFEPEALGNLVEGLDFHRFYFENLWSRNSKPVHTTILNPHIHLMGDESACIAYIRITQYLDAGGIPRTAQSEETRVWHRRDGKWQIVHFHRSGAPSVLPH

Sequence of Ribosomal protein S6 kinase alpha-6 (Homo sapiens) (Q9UK32 whole entry): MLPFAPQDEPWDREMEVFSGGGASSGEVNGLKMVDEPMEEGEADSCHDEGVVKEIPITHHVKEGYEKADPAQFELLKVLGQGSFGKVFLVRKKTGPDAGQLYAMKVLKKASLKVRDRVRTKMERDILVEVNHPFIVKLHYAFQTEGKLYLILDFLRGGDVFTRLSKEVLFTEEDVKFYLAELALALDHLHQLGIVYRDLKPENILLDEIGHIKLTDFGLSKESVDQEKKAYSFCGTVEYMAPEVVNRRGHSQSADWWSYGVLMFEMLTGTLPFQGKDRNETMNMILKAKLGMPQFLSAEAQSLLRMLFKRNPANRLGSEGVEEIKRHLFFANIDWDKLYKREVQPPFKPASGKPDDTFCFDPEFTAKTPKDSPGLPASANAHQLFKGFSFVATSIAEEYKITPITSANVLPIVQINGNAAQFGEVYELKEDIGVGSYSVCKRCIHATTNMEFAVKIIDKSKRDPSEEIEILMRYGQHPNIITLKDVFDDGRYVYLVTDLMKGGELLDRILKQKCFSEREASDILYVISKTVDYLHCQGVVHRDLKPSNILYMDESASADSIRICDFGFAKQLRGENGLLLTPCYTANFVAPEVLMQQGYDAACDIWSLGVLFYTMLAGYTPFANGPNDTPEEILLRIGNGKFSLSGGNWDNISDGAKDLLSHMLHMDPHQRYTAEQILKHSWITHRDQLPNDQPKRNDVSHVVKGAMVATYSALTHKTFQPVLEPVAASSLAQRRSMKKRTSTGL

Row | SMILES | inhibition [1] [%] | inhibition [2] [%] | inhibition [3] [%] | inhibition [4] [%] | inhibition [5] [%] | inhibition [6] [%] | inhibition [7] [%] | inhibition [8] [%] | inhibition [9] [%] | inhibition [10] [%] | inhibition [11] [%] | inhibition [12] [%] | inhibition [13] [%] | inhibition [14] [%] | inhibition [15] [%] | inhibition [16] [%] | inhibition [17] [%] | inhibition [18] [%] | inhibition [19] [%] | inhibition [20] [%]
1 | COc1cc2c(cc1Nc1nc(Nc3cccc(F)c3C(N)=O)c3cc[nH]c3n1)N(C(=O)CN1CCN(C(C)C)CC1)CC2 | 11.7 | -0.48 | 1.29 | 1.96 | 0.58 | 0.73 | 0.46 | 1.45 | 3.93 | 5.43 | 3.18 | 1.37 | 5.31 | 2.82 | -1.3 | -0.84 | -0.2 | 1.29 | 7.02 | 2.3
2 | COc1ccc(Nc2ncc(-c3ccccc3)o2)cc1OC | 3.67 | 1.25 | 9.75 | 1.33 | -0.37 | 0.7 | -1.61 | 0.83 | 5.29 | -0.43 | 14.5 | 18.2 | 61.5 | 1.32 | 11.5 | 0.9 | 12.8 | 0.37 | 1.51 | 1.79
3 | Fc1ccc(Nc2nccc(-c3c(-c4ccc(C(F)(F)F)cc4)nn4ncccc34)n2)cc1F | 0.66 | 2.17 | 2.25 | 0.8 | -0.85 | 2.84 | 1.5 | 1.79 | 0.39 | 1.16 | 3.75 | 2.79 | 1.57 | 2.38 | 1.19 | 1.46 | 0.71 | -0.76 | 1.66 | 3.04
4 | c1cnn2ncc(-c3ccnc(NCCCN4CCOCC4)n3)c2c1 | 0.49 | 1.8 | 3.79 | 0.34 | 5.05 | 5.66 | 8.34 | 2.28 | 2.5 | 3.24 | 2.36 | -0.66 | 0.6 | 0.82 | 1.97 | 1.69 | 1.28 | -0.6 | -0.17 | 2.86
